Screening results deposited in PubChem BioAssay by National Center for Advancing Translational Sciences (NCATS).
Sampled rows, rich in hits. Any-hit rate of the full collection: about 13%.
HCV inh: blocks hepatitis C virus. Potency, µM (titrated, usually from 41.8 µM), without a hit: at the highest dose activity change, negative = inhibition, usual class: inhibitors. AID 651820. Huh7.5.1 HCVcc-Cre infection, luciferase reporter, 44 h. 3.4% of 340,000 active; note: potency is the fitted concentration of half-maximal effect
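Luciferase read-out (15 sec integration) after a 15 min room-temperature substrate step quantifies HCVcc-Cre infection. Cells, 1,000 per well, had compound added 4 h post-plating, then virus at ~0.5 moi, and were cultured 44 h.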
Pf growth 48h: inhibits P. falciparum growth in the first generation, 48 h. P. falciparum luciferase growth in erythrocytes, 48 h. Potency, µM (series often up to 28.7 µM), for the others: at the top dose activity change, negative = inhibition, actives largely listed as inhibitors. 5.9% of 310,000 active. AID 504832; note: potency is the fitted concentration of half-maximal effect
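Read-out is firefly luciferase luminescence from an integrated reporter in P. falciparum, so falling signal marks reduced parasite growth. Infected erythrocytes were at 2% hematocrit and 0.1% parasitemia (final) in Albumax-supplemented RPMI 1640.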
HCMV antiviral: human cytomegalovirus inhibition; AID 1259415; activity change, negative = inhibition, % at 57.5 µM; HFF cells, HCMV-luciferase reporter, 72 h; stronger effect = lower value; 4.5% of 410,000 active; in the data active = activity change below about -60%; inconclusive = no clear call, values can overlap the other calls; inactive = above about -39%
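Inhibition of viral replication was scored as loss of reporter luminescence in HFFs infected with HCMV-luciferase (MOI 1 PFU/cell) for 72 h; compounds tested at 2 doses, normalized to buffer and Salinomycin controls.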
Pf growth 96h: P. falciparum growth inhibition at 96 hours; P. falciparum luciferase reporter growth, 96 h; Potency, µM (top dose mostly 28.7 µM), without a hit: top-dose activity change, negative = inhibition, actives largely listed as inhibitors; 6.9% of 320,000 active; note: potency is the fitted concentration of half-maximal effect
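P. falciparum expressing integrated firefly luciferase, in erythrocytes at 2% hematocrit, 0.05% parasitemia, incubated with compounds 96 h at 37 C, 5% CO2. Growth inhibition read as loss of luminescence; two-generation exposure targets delayed-death apicoplast inhibitors.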
Active calls of the source: *; u = inconclusive; x = no result shown. Unless noted, calls come from the whole dose curve; as a rule, active = well fitted inhibition curve with a large enough effect; inconclusive = small, poorly fitted or top-dose-only effect, or another doubt; inactive = no such curve, though single readings can be large or run the other way. % is set by controls: 0 for no effect and ±100 for the full control effect.

SMILES	HCV inh	Pf growth 48h	HCMV antiviral	Pf growth 96h
COc1ccccc1N(C(=O)c1snc(C(N)=O)c1N)C(C(=O)NC1CCCCC1)c1cccc(OC)c1OC (centres undefined)	u	8.3µM*	u	-8%
CCCN(c1ccc(C(C)C)cc1)S(=O)(=O)c1ccc2c(c1)CCN2C(=O)CC	x	x	-11	x
Cc1ccc(S(=O)(=O)c2cn(CC(=O)Nc3ccc4c(c3)OCO4)c3ccc(F)cc3c2=O)cc1	x	x	10	x
Cc1ccc(OCCn2cc(Br)c(=O)[nH]c2=O)cc1	1%	-24%	38	9.3µM*
CC1CCN(c2ncnc3ccccc23)CC1	11µM*	-8%	-72*	3%
COc1ccc(N2CCN(c3nc4cc(C)ccc4cc3C=O)CC2)cc1	11µM*	-11%	-25	20%
O=C(C1=C[C@@H](C2CCCCC2)C[C@@H](OCCCCO)O1)N1CCN(Cc2ccc3c(c2)OCO3)CC1	-7%	u	-18	6.6µM*
CCOC(=O)[C@H](CCc1ccccc1)N[C@@H](C)C(=O)N1C(=O)N(C)C[C@H]1C(=O)O	x	-14%	-17	10%
CCc1cnc2c(c1SCC(=O)Nc1ccc(Cl)cc1)c(=O)n(C)c(=O)n2C	x	x	-9	x
CC(C)(C)C(=O)Nc1nc2nc(-c3ccccc3)cc(=O)n2[nH]1	x	x	5	x
CCOC(=O)C1(CCOc2ccccc2)CCN(Cc2cccc(OC)c2)CC1	11µM*	x	1	x
Cc1ccc(C(C)(C)C)cc1S(=O)(=O)N1CCC(C(=O)N2CCN(c3ccc(O)cc3)CC2)CC1	u	3.7µM*	u	10µM*
O=C(COc1ccccc1-c1ccccc1)N/N=C/c1ccncc1	u	u	-38	u
Cc1ccccc1C(O)c1cccnc1 (centres undefined)	15%	-8%	-61*	2%
CC(C)(C)[C@@H]1C=C(C(=O)N2CCN(Cc3ccc4c(c3)OCO4)CC2)O[C@H](OCc2ccc(CO)cc2)C1	11%	10µM*	41	12µM*
COc1ccc(CNC(=O)Nc2nnc([C@H]3C[C@H](O)[C@@H](CO)O3)s2)cc1	x	x	-97*	x
COc1cc(NC(=O)NCCn2nnc3cc(S(=O)(=O)N(C)C)ccc32)cc(OC)c1	x	x	-2	x
COc1ccccc1NS(=O)(=O)c1cc(C(=O)N2CCN(C/C=C/c3ccccc3)CC2)ccc1C	x	11%	-23	-15%
O=C(Nc1nnc(-c2ccc(F)cc2)o1)c1ccc(S(=O)(=O)N2CCOCC2)cc1	-16%	u	x	3.3µM*
NC(=O)CSC1=Nc2ccccc2C2=NC(c3ccccc3)C(=O)N12 (centres undefined)	-12%	2%	19	u
CCn1cnc2cc(NCc3ccccc3Cl)ccc21	-23%	0%	-39	1.5µM*
OC(COc1ccc(Br)cc1)CN1CCN(c2ccccc2)CC1 (centres undefined)	-3%	12%	-34	u
CCn1c(CNC(=O)c2ccc(OC)cc2)nnc1SCC(=O)Nc1cccc(C)c1	x	x	20	x
CCC1(C)CC(CCN(Cc2ccco2)C(C)=O)(c2ccccc2)CCO1 (centres undefined)	u	u	-19	4.1µM*
COc1ccccc1NS(=O)(=O)c1ccc(NC(=O)CCNC(=O)c2ccco2)cc1	4%	u	-12	8.3µM*
SMILES	HCV inh	Pf growth 48h	HCMV antiviral	Pf growth 96h
Cc1cc(CSc2ccccc2)ccc1NC(=O)c1ccc(Cl)c([N+](=O)[O-])c1	7.9µM*	-18%	u	u
COc1cc(CNCCN2CCOCC2)ccc1OCc1cccc(Cl)c1	8.9µM*	x	-16	12µM*
COc1ccccc1C(=O)NCC1CCN(c2ccc(S(=O)(=O)N3CCOCC3)cc2)CC1	u	x	-76*	3.3µM*
CCOc1ccc(NC(=O)CN(C)C(=O)c2ccccc2OCc2cccc(C)c2)cc1OCC	10µM*	u	0	u
CN(C)CCNC(=O)c1ccc2c(c1)NC(=O)c1ccccc1S2	8.9µM*	12µM*	-11	u
COc1cccc(Nc2nc3cc(OC)ccc3cc2C#N)c1	u	-1%	-29	5.2µM*
O=c1cc(-c2ccccc2)cc(-c2ccccc2)n1O	u	13µM*	-16	u
O=C(NC1CCCCCC1)C(=S)N1CCOCC1	12%	7%	10	u
Cc1ccc(-c2nnc(Nc3ccccc3)c3ccccc23)cc1S(=O)(=O)N1CCN(C)CC1	x	x	-17	x
COc1ccc(Cn2ccc3nc(C)c(C(=O)N4CCN(c5ccccc5OC)CC4)cc3c2=O)cc1	x	x	-7	x
O=C(Nc1cccc(-c2cccc(Cl)c2)c1)C1CCN(Cc2ccon2)CC1	u	14%	-37	8.3µM*
O=C(Nc1ccc(Br)cc1)C1CCN(S(=O)(=O)c2cccc3nsnc23)CC1	x	x	0	x
CCCCn1c(N)c(N(CC)C(=O)c2cc(C)cc(C)c2)c(=O)[nH]c1=O	-3%	-8%	4	-4%
Cc1cn(S(=O)(=O)c2ccc(F)c(Cl)c2)cn1	x	x	7	x
COc1ccc(S(=O)(=O)N2CCOCC2)cc1NC(=O)CN1CCCCCC1	7%	-4%	14	40%
CCCOP(=O)(c1ccc(N(C)C)cc1)C(O)c1ccc(Cl)cc1Cl (centres undefined)	9%	7.4µM*	-9	13µM*
COc1ccc(C2=NOC(Cn3nc(-c4ccccc4)cc3C(=O)NCc3ccc(C)cc3)C2)cc1 (centres undefined)	12%	x	-13	x
COc1ccc(CCNC(=O)/C=C/c2ccc3ccccc3n2)cc1OC	u	u	-100*	8.3µM*
C[C@@H](NS(=O)(=O)c1c(F)cccc1F)c1ccccc1	x	x	-22	x
CC(C)CCn1nnnc1CN1CCN(c2ccc(F)cc2)CC1	5%	-1%	-102*	u
CC1=C(C(=O)NCc2ccc(Cl)cc2)C2(CCCCCC2)OC1=O	x	x	0	x
COc1cc2nc(NCCC(C)C)n3nc(-c4ccccc4)nc3c2cc1OC	x	x	-2	x
COc1ccc(CNC(=O)c2cnn3c(C(F)F)cc(C)nc23)cc1OC	10µM*	-9%	30	u
CCOC(=O)[C@]12CCC=C1N(Cc1ccc3c(c1)OCO3)C(=O)[C@H](CC(=O)NCCC(C)C)C2	x	x	1	x
CCN(CC)CCNC(=O)CNC(=S)N(CCCN1CCOCC1)Cc1cccs1	u	0%	-35	1.7µM*
SMILES	HCV inh	Pf growth 48h	HCMV antiviral	Pf growth 96h
Cc1c(C(=O)Nc2ccc(S(=O)(=O)N(C)C3CCN(C)CC3)cc2)oc2ccccc12	6.3µM*	4.7µM*	u	u
CC(C)c1ccc2c(c1)CC[C@H]1[C@](C)(CN)CCC[C@]21C	u	x	-98*	x
c1ccc2c(c1)nc(-c1ccncc1)n2CCNc1nc(CN2CCCCC2)cs1	9%	u	-9	57%
COc1ccc(-n2nc(C(=O)NCC(=O)N3CCC4(CC3)OCCO4)c3ccccc3c2=O)cc1	-13%	5%	70	3%
O=C(NCCC1=CCCCC1)c1ccc2c(c1)N(Cc1ccc(Cl)cc1)C(=O)c1ccccc1S2=O (centres undefined)	x	x	1	x
COc1ccc(CCNC(=O)CCCCn2c(=O)c3ccccc3n(Cc3cc(C)ccc3C)c2=O)cc1OC	x	x	14	x
